Laboratory results published in PubChem BioAssay (Tox21).
Records with an inconclusive call do not appear. Active and inactive are the calls of the source. Calls come from the whole dose curve.

Assay: qHTS assay to identify small molecule agonists of the AP-1 signaling pathway - cell viability counter screen (AID 1159525); note: nearly all actives have a fitted effect of over 55% in size
Details: ME-180 (cervical carcinoma) AP-1-bla cells viability, ATP luminescence, 5 h; series mostly up to 76.8 µM
Summary of the method: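 Each titration point was normalised to DMSO and tetra n-octyl ammonium bromide controls. The read was Cell Titer Glo luminescence after 30 min at RT, following 5 h compound exposure of ME-180 AP-1-bla cells at 37 °C.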

Q: Which outcome does the source give for `Cc1cccc(C)c1NC(=O)CC12CCCN1CCC2` here?
A: The outcome was “inactive”.

Q: With `C[C@@H]1C[C@H]2[C@@H]3C[C@H](F)C4=CC(=O)C(Cl)=C[C@]4(C)[C@@]3(F)[C@@H](O)C[C@]2(C)[C@@]1(O)C(=O)CO` as the molecule, how does the outcome read?
A: The outcome was “inactive”.

Q: With `C=CC(=O)OCCCl` as the molecule, how does the outcome read?
A: Its outcome is “inactive”.

Q: Which viability change, negative = cytotoxic does the source give for `C[N+]1(CC2COC(c3ccccc3)(c3ccccc3)O2)CCCCC1` (stereo not drawn) here?
A: The viability change, negative = cytotoxic was 0.502% [at 15.8 µM] (inactive).

Q: Which outcome does the source give for `CO[Si](C)(OC)c1ccccc1` here?
A: Its outcome is “inactive”.

Q: With `CC(C)[C@H]1CC[C@@H](C)CC1=O` as the molecule, how does the outcome read?
A: The outcome was “inactive”.

Q: With `Cc1nc(C2CCCCC2)c(-c2ccc(S(N)(=O)=O)c(F)c2)o1` as the molecule, how does the outcome read?
A: Its outcome is “inactive”.

Q: With `CCOC(=O)COC(=O)c1ccccc1C(=O)OCC` as the molecule, how does the outcome read?
A: Its outcome is “inactive”.

Q: For `CCOC(=O)c1cnc2c(cnn2CC)c1NN=C(C)C`, which outcome is on record?
A: Its outcome is “inactive”.

Q: Which outcome does the source give for `CC(=O)c1ccc2ccccc2c1` here?
A: The outcome was “inactive”.

Q: Which outcome does the source give for `COc1ccc2cc1Oc1cc3c(cc1OC)CC[N+](C)(C)[C@H]3Cc1ccc(cc1)Oc1c(OC)c(OC)cc3c1[C@@H](C2)[N+](C)(C)CC3` here?
A: The outcome was “inactive”.

Q: With `O=S(=O)(O)c1cccc2ccccc12` as the molecule, how does the outcome read?
A: The outcome was “inactive”.

Q: With `C1CCC2(CCCCO2)OC1` as the molecule, how does the outcome read?
A: The outcome was “inactive”.

Q: Which outcome does the source give for `C[C@H]1C[C@H]2[C@@H]3CCC4=CC(=O)C=C[C@]4(C)[C@H]3C(=O)C[C@]2(C)[C@@]1(O)C(=O)CO` here?
A: The outcome was “inactive”.

Q: For `CC1=NN(c2cc(S(=O)(=O)O)ccc2Cl)C(=O)C1N=Nc1ccccc1` (stereo not drawn), which outcome is on record?
A: The outcome was “inactive”.

Q: With `O=S(=O)(O)c1cccc(S(=O)(=O)O)c1` as the molecule, how does the outcome read?
A: The outcome was “inactive”.

Q: For `Nc1ccncc1N`, which outcome is on record?
A: Its outcome is “inactive”.

Q: With `CCN(Cc1ccccc1)c1ccccc1` as the molecule, how does the outcome read?
A: Its outcome is “inactive”.

Q: For `CC[N+](CC)(CC(=O)Nc1c(C)cccc1C)Cc1ccccc1` (tested in a mixture with another compound), which outcome is on record?
A: Its outcome is “inactive”.

Q: For `CN(C)CCCN(C)CCCN(C)C`, which outcome is on record?
A: The outcome was “inactive”.

Q: For `Cc1ccnc(NS(=O)(=O)c2ccc(N)cc2)n1`, which outcome is on record?
A: Its outcome is “inactive”.

Q: With `CCCCCCCCCCCCCCCCCCO` as the molecule, how does the outcome read?
A: Its outcome is “inactive”.

Q: Which outcome does the source give for `O=C(O)Cc1csc(-c2ccc(Cl)cc2)n1` here?
A: Its outcome is “inactive”.

Q: For `NC(=O)N1c2ccccc2CC(=O)c2ccccc21`, which outcome is on record?
A: The outcome was “inactive”.

Q: For `CCCCCC(C)N` (stereo not drawn), which outcome is on record?
A: The outcome was “inactive”.

Q: With `Nc1ccn([C@@H]2O[C@H](CO)[C@@H](O)[C@@H]2O)c(=O)n1` as the molecule, how does the outcome read?
A: Its outcome is “inactive”.

Q: Which outcome does the source give for `CN1CCC(=C2c3ccccc3CCc3cccnc32)CC1` here?
A: Its outcome is “inactive”.

Q: Which outcome does the source give for `CCCCc1nc(Cl)c(CO)n1Cc1ccc(-c2ccccc2-c2nn[nH]n2)cc1` here?
A: Its outcome is “inactive”.

Q: With `c1ccc2sc(SN3CCOCC3)nc2c1` as the molecule, how does the outcome read?
A: Its outcome is “inactive”.

Q: For `CCN(C=O)CC`, which outcome is on record?
A: The outcome was “inactive”.

Q: Which outcome does the source give for `CC(=O)C1CCCCC1=O` (stereo not drawn) here?
A: Its outcome is “inactive”.

Q: Which outcome does the source give for `COc1cc(-c2ccc(=O)[nH]n2)ccc1OC(F)F` here?
A: Its outcome is “inactive”.

Q: With `CCCc1ncc(C[n+]2ccccc2C)c(N)n1` as the molecule, how does the outcome read?
A: The outcome was “inactive”.

Q: Which outcome does the source give for `O=C(CO)[C@@H](O)[C@H](O)[C@H](O)CO` here?
A: The outcome was “inactive”.

Q: With `CC(CC=O)CC(C)(C)C` (stereo not drawn) as the molecule, how does the outcome read?
A: Its outcome is “inactive”.

Q: For `Clc1cc(Cl)c(Cl)nc1Cl`, which outcome is on record?
A: Its outcome is “inactive”.

Q: For `CCNS(=O)(=O)c1ccc(C)cc1`, which outcome is on record?
A: The outcome was “inactive”.

Q: For `Cc1coc2ccccc2c1=O`, which outcome is on record?
A: Its outcome is “inactive”.
